Only some compounds are listed: those with a hit (about 1.2% of all), similar ones and a draw of the others.
LAP4 TOR yeast = modulators of TOR pathway LAP4-GFP in S. cerevisiae. GFP response vs DMSO, % at 10 µM. S. cerevisiae LAP4-GFP multiplex, flow cytometry GFP, 3 h; median GFP as percent of DMSO wells. AID 2023. 320,000 tested, 0.34% active;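 active = GFP response vs DMSO above a set limit, about the screen mean plus 3 SD, cut at about 150% in these data; inconclusive = under 70 cell events counted for the yeast strain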
CIT2-GFP yeast = alters CIT2-GFP fluorescence in TOR pathway yeast screen. S. cerevisiae CIT2-GFP strain, flow cytometry, 3 h; 100 means same as DMSO wells. GFP response vs DMSO, % at 10 µM. 320,000 tested, 0.065% active;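 active = GFP response relative to DMSO above a set limit, near the screen mean plus 3 SD, cut at about 150% in these data; inconclusive = Fewer than 70 cells measured for a yeast strain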;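 also: ratio of well median GFP fluorescence to mean of DMSO wells on the plate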
MEP2-GFP yeast = modulators of TOR pathway MEP2-GFP in S. cerevisiae; AID 2016; 330,000 tested, 0.51% active; S. cerevisiae MEP2-GFP strain, flow cytometry GFP, 3 h; 100% = DMSO control level; GFP response vs DMSO, % at 10 µM;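 active = GFP response versus DMSO above a set limit, roughly screen mean plus 3 SD, cut at about 180% in these data; inconclusive = fewer than 70 cells counted for a yeast strain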;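 also: median GFP fluorescence of the barcode-gated MEP2-GFP cells per well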
RPL19A TOR yeast = yeast TOR pathway RPL19A-GFP modulation. S. cerevisiae RPL19A-GFP strain, flow cytometry, 3 h; active compounds read low. percent response vs DMSO, % at 10 µM. 330,000 tested, 0.3% active. AID 2025;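 active = percent response vs DMSO below 50%; inconclusive = fewer than 70 events counted for the yeast strain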;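 also: median channel GFP fluorescence of the barcoded RPL19A-GFP strain; ratio of sample median GFP to plate DMSO average so 100% = DMSO; lower means less RPL19A-GFP as with rapamycin TOR inhibition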
AGP1-GFP MLPCN = yeast TOR pathway AGP1-GFP modulation; S. cerevisiae AGP1-GFP multiplex flow cytometry, 3 h; GFP as percent of DMSO wells; GFP response vs DMSO, % at 10 µM; 320,000 tested, 0.02% active;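 active = GFP response relative to DMSO above a set limit, near screen average plus 3 SD, cut at about 150% in these data; inconclusive = fewer than 70 cells counted for the yeast strain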;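 also: median GFP channel fluorescence of the gated AGP1 strain per well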
DSG3 Ab inh = blocks pemphigus antibody binding to human desmoglein-3 | P32926 | DSG3-coupled beads, scFv-anti-DSG3-GFP binding, flow cytometry; active compounds read low | binding (percent of control), % at 10 µM | 310,000 tested, 0.48% active;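 active = binding more than 3 SD below its plate's average and above zero; inconclusive = below that plate limit but binding exactly zero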;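 also: hits lower antibody fragment binding to DSG3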
Numbers without * were called inactive; ? = inconclusive; . = not tested or not shown; [ ] = remark or other dose.

SMILES	LAP4 TOR yeast	CIT2-GFP yeast	MEP2-GFP yeast	RPL19A TOR yeast	AGP1-GFP MLPCN	DSG3 Ab inh
CCN(CC(O)Cn1c2ccccc2c2ccccc21)S(=O)(=O)c1ccc(F)cc1 (configuration not stated)	153*	110	152	104	101	100
O=C(Nc1ccncc1)C1CC(=O)N(Cc2ccccc2)C1 (configuration not stated)	.	.	.	.	.	102
Oc1ccc(/C=N/NC(=S)Nc2cccnc2)c(O)c1O	.	.	.	.	.	53*
Cc1cc(C(=O)Nc2ccc3c(c2)OCCO3)ccc1[N+](=O)[O-]	90	102	106	103	98	117
Nc1c(C(=O)c2ccccc2)oc2ccc([N+](=O)[O-])cc12	97	107	110	109	100	60*
COc1cccc2cc(C(=O)N3CCCCCCC3)c(=O)oc12	96	99	104	102	94	19*
Cn1cc(S(=O)(=O)N2CCOCC2)cc1C(=O)NCc1ccccc1Cl	91	100	90	100	100	100
COc1ccc(/C=N/NC(=O)Cn2cnc3ccccc3c2=O)cc1	79	?	245*[may fluoresce violet]	49*[may fluoresce violet]	22	121
O=C1OCCN1C(=O)[C@H]1[C@H](c2ccc(F)cc2)C(c2ccc(F)cc2)=NN1c1ccc(Br)cc1	130	?	383*[may fluoresce violet]	92	16	91
COCCN(CC(=O)Nc1cccc(C)c1)S(=O)(=O)c1ccc(S(=O)(=O)N2CCCC2)cc1	101	104	104	102	103	-25*
COCCn1c(=O)[nH]c(=O)c2c1nc(-c1ccc(-c3ccc(Cl)cc3[N+](=O)[O-])o1)n2Cc1ccccc1	100	99	102	102	105	96
CCOc1ccccc1C(=O)Nc1cc(C(=O)NCCc2ccccc2)ccc1Cl	103	104	101	98	99	79*
CC(C)NC(=O)c1ccccc1N(Cc1ccccc1)S(C)(=O)=O	95	103	101	100	106	.
C[C@H]1CN([C@@H](C)CO)S(=O)(=O)c2ccc(C#CC3CC3)cc2O[C@@H]1CN(C)S(C)(=O)=O	.	.	.	.	.	106
CCC(CC)C(=O)Nc1cccc(C(=O)Nc2ccc(S(N)(=O)=O)cc2)c1	95	100	94	92	100	98
CCOc1cc(C2C3=C(CCCC3=O)N(CC(=O)O)C3=C2C(=O)CCC3)ccc1OC	78	88	88	94	86	116
O=C(COC(=O)c1ccc(O)cc1)c1ccc2c(c1)OCCO2	.	.	.	.	.	100
Cc1nnc(SCC(=O)NC2CCCCC2)n1-c1ccccc1	.	.	.	.	.	105
Nn1c(CSc2ccccn2)nc2ccccc2c1=O	57	?	261*[may fluoresce violet]	63	?	94
C[C@@H](c1ccccc1)N1C[C@H]2CCCN2c2cc(Br)ccc2S1(=O)=O	.	.	.	.	.	103
CN1CCN(S(=O)(=O)c2cccc(C(=O)Nc3nccs3)c2)CC1	107	110	99	95	109	97
CCOC(=O)c1[nH]c2ccccc2c1NC(=O)C(CC)CC	85	83	86	99	92	-14*
Cc1nnc2ccc(-c3ccc(NS(=O)(=O)c4ccccc4)cc3)nn12	.	.	.	.	.	71*
CCCC(C(=O)Nc1ccc(S(=O)(=O)N2CCCC2)cc1)c1ccccc1 (configuration not stated)	110	101	105	100	104	104
CCOC(=O)C1=C[C@]2(CC)CCCN3CCc4c(n1c1ccccc41)[C@@H]32	107	93	92	97	90	75*
SMILES	LAP4 TOR yeast	CIT2-GFP yeast	MEP2-GFP yeast	RPL19A TOR yeast	AGP1-GFP MLPCN	DSG3 Ab inh
COc1ccc(-n2sc3ccc(F)cc3c2=O)cc1	129	95	94	96	92	50*
CC(C)c1c(O)nc(SCC(=O)N2CCCCC2)[nH]c1=O	81	?	241*[may fluoresce violet]	66	17	103
COc1cc(CN(C)c2ncnc3sccc23)ccc1OC(F)F	99	108	104	101	93	35*
CCOC(=O)c1c[nH]c2c(Cl)c(Cl)ccc2c1=O	96	.	99	101	99	86*
Cc1ccc(Nc2c(O)nc[nH]c2=O)cc1	.	.	.	.	.	120
NNC(=O)c1ccc(CSc2nc3ccccc3[nH]2)cc1	122	?	92	45*[may fluoresce violet]	?	107
COC(=O)c1ccc(-c2nc(O)c3cnccn23)cc1	76	?	325*[may fluoresce violet]	22*[may fluoresce violet]	?	110
Cc1cc(=O)oc2cc(OCC(=O)OCC(=O)Nc3ccccc3Br)ccc12	107	101	94	94	103	71*
COc1ccc(C2CC(c3ccccc3O)=NN2C(=O)c2ccccc2)cc1OC (configuration not stated)	94	106	102	103	99	89
CSc1nnc2c(n1)OC(c1ccccn1)N(C(C)=O)c1ccccc1-2 (configuration not stated)	94	106	100	106	102	85
C=CCN1C(=O)C2C(C(=O)NCc3ccccc3)C3(C)C=CC2(O3)C1C(=O)NC(C)(C)C (configuration not stated)	109	100	106	98	103	.
Cn1c(CBr)c(C(=O)c2ccc([N+](=O)[O-])cc2)c(=O)n(C)c1=O	113	?	444*[may fluoresce violet]	55	?	111
O=C(CSc1ccsc1[N+](=O)[O-])NC1CCCC1	76	?	204*[may fluoresce violet]	72	?	87
C=CCSc1nsc(NC(=O)Nc2ccc(F)cc2)n1	105	96	113	101	96	118
CCOc1c(Br)ccc2c1sc1nc[nH]c(=O)c12	105	105	183*	.	27	104
COc1ccnc(N=CNOCc2ccc(Cl)cc2)c1C#N	89	?	226*[may fluoresce violet]	45*[may fluoresce violet]	20	90
CNCc1ccccc1Sc1ccc(O)c(O)c1	98	108	101	107	106	57*
CC(C)(C)C(=O)NCC12C=CC(O1)C1C(=O)N(c3ccccc3)C(=O)C12 (configuration not stated)	128	109	98	100	104	95
Cc1ccc2c(Cl)c(C(=O)NC3CC3)sc2c1	83	103	100	105	87	103

Assay outcomes as filed in PubChem BioAssay.
